Only some compounds are listed: those with a hit (about 3.8% of all), similar ones and a draw of the others.
Mtb hypoxia rep: Mtb hypoxia fluorescent reporter inhibition; M. tuberculosis hypoxia-regulated fluorescent reporter, fluorescence; fluorescence inhibition, % (concentration not given with the values); 300,000 compounds, 0.1% hits; AID 1159583; in the data active = fluorescence inhibition mostly above about 23%, no sharp cut-off; inactive = mostly below about 17%
PrPC surface inh: inhibitors of human cell surface prion protein PrPC | AID 720596 | inhibition, % at 13.8 µM | TR-FRET read-out | 370,000 compounds, 0.43% hits | P04156; in the data active = inhibition above about 24%; also: 0% = median of the test wells and 100% = reference compound wells
Yp Topo-I inh: blocks Yersinia pestis topoisomerase I activity; Y. pestis Topo-I cleavage product accumulation, plate reader; activity, % at 10 µM; 360,000 compounds, 0.064% hits; in the data active = activity above about 50%, passing the limit was not always enough
Mtb FBA inh: Mtb fructose-bisphosphate aldolase inhibition; P9WQA3; purified M. tuberculosis FBA, fluorescence read-out; 360,000 compounds, 2.3% hits; inhibition, % at 1 µM; AID 588726; in the data active = inhibition above about 27%;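 also: 0% = vehicle and 100% = reference inhibitor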
Target sequence (P9WQA3 whole entry, looked up): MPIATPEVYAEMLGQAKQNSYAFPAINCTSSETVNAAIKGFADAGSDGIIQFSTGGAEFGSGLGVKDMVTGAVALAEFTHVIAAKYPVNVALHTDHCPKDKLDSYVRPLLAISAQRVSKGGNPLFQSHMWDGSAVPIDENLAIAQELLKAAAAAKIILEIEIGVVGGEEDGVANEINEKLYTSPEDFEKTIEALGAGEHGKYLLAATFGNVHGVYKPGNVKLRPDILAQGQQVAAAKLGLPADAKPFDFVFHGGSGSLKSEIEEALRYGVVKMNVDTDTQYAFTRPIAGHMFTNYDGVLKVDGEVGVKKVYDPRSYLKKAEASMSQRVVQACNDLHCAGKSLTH
PrP 5UTR inh: inhibition of PrP 5' UTR reporter expression; AID 488862; 340,000 compounds, 0.35% hits; inhibition, % (no concentration beside the values); cell-based PrP 5' UTR mRNA reporter, plate reader; in the data active = inhibition above about 52%; also: 0 = median of the neutral control wells
GDH-TPI counter: counter-screen for M. tuberculosis FBA inhibitors: GDH-TPI coupled enzymes; GDH-TPI coupled enzyme counterscreen, NADH absorbance; inhibition, % at 4.8 µM; 360,000 compounds, 1.2% hits; AID 588335; in the data active = inhibition above about 30%;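 also: 0% = DMSO wells and 100% = wells lacking the enzyme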
* hit, by the source's call.

`COc1ccc2oc(C(=O)OC(C)C(=O)Nc3ccc(N4CCOCC4)cc3)c(C)c2c1` (stereo unspecified) gave Mtb hypoxia rep 18, PrPC surface inh 4, Yp Topo-I inh -2, Mtb FBA inh 6, PrP 5UTR inh -13 and GDH-TPI counter 13.
`O=C(O)c1cccc(Cn2c(Cl)c(C=NNC(=O)c3cccc(O)c3)sc2=O)c1` gave Mtb hypoxia rep 12.
`Nc1ccc(C(=O)N/N=C\C=C\c2ccc([N+](=O)[O-])cc2)cc1` gave PrPC surface inh -36, Yp Topo-I inh 1, Mtb FBA inh -3, PrP 5UTR inh -9 and GDH-TPI counter 47*.
For O=C(CNC(=O)c1ccc(F)cc1)NN=Cc1cn[nH]c1-c1ccccc1 the results were Mtb hypoxia rep 16.
Screening CCN(CC)C(=O)C(=O)NN=Cc1ccc(C(=O)OC)cc1 returned Mtb hypoxia rep 14.
For Cc1ccc(NC(=O)CN2C(=O)N/C(=C/c3ccc(C)o3)C2=O)cc1 the results were Mtb hypoxia rep 11, PrPC surface inh -2, Yp Topo-I inh 4, Mtb FBA inh 4, PrP 5UTR inh -3 and GDH-TPI counter 27.
`CCCNC(=O)Nc1nc2ccccc2s1` gave Mtb hypoxia rep 6, PrPC surface inh -1, Yp Topo-I inh 7, Mtb FBA inh 4, PrP 5UTR inh -83 and GDH-TPI counter -1.
Screening O=C1C=C(O)c2cccc3cccc1c23 returned PrPC surface inh 11, Yp Topo-I inh 5, Mtb FBA inh -2, PrP 5UTR inh -9 and GDH-TPI counter 31*.
Screening O=C1C=C(Nc2ccccc2)c2ccccc2C1=O returned Mtb hypoxia rep 1, PrPC surface inh -3, Yp Topo-I inh 2, Mtb FBA inh -7, PrP 5UTR inh -14 and GDH-TPI counter 8.
`CCN1CCN(C(=O)c2cc(-c3ccco3)nc3ccccc23)CC1` gave Mtb hypoxia rep 3, PrPC surface inh -4, Yp Topo-I inh -6, Mtb FBA inh 130* and GDH-TPI counter 12.
`CC(C)c1ccc2oc(-c3ccc(NC(=O)c4ncn[nH]4)cc3)nc2c1` gave Mtb hypoxia rep 0, PrPC surface inh 1, Yp Topo-I inh 2 and PrP 5UTR inh -115.
NC(Cc1ccc(O)cc1)C(=O)NN=Cc1ccc(N(CCCl)CCCl)cc1 (stereo unspecified) was read as Mtb hypoxia rep 11, PrPC surface inh 10, Yp Topo-I inh -9, Mtb FBA inh 23, PrP 5UTR inh -20 and GDH-TPI counter 50*.
Cc1c(/C=N/NC(=O)COc2ccccc2[N+](=O)[O-])c2ccccc2n1C was read as PrPC surface inh 0, Yp Topo-I inh 32, Mtb FBA inh -4, PrP 5UTR inh -33 and GDH-TPI counter 34*.
For O=C(NN=Cc1ccc(O)cc1)c1csc2c1CCCC2 the results were Mtb hypoxia rep 2.
Screening O=C(O)c1ccccc1NS(=O)(=O)c1ccc(N/N=C/c2ccc(O)c(O)c2)c([N+](=O)[O-])c1 returned PrPC surface inh -17, Yp Topo-I inh -6, Mtb FBA inh 1, PrP 5UTR inh -4 and GDH-TPI counter 46*.
COc1ccc(C(=O)N/N=C/c2ccc3cccc(O)c3n2)cc1 was read as PrPC surface inh -19, Yp Topo-I inh -1, Mtb FBA inh -1, PrP 5UTR inh -30 and GDH-TPI counter 33*.
CC(C)N(C(=O)COC(=O)c1ccc(O)cc1)C(C)C was read as PrPC surface inh 0, Yp Topo-I inh 3, Mtb FBA inh -1, PrP 5UTR inh -35 and GDH-TPI counter 4.
Screening Cc1c(OC(C)C(=O)NC2CC(C)(C)NC(C)(C)C2)ccc2c3c(c(=O)oc12)CCC3 (stereo unspecified) returned Mtb hypoxia rep 9, PrPC surface inh -10, Yp Topo-I inh -7, Mtb FBA inh 20, PrP 5UTR inh -10 and GDH-TPI counter 8.
Cc1c(NC(=S)N/N=C\c2ccccc2O)c(=O)n(-c2ccccc2)n1C was read as PrPC surface inh 1, Yp Topo-I inh -1, Mtb FBA inh 8, PrP 5UTR inh -8 and GDH-TPI counter 31*.
`Cc1ccc(NC(=O)CN2C(=O)N/C(=C/c3ccc(C)s3)C2=O)cc1` gave Mtb hypoxia rep -6, PrPC surface inh -3, Yp Topo-I inh -1, Mtb FBA inh -1, PrP 5UTR inh -21 and GDH-TPI counter 32*.
CC(C)(C)c1ccc(-c2ncccc2O)cc1 was read as Mtb hypoxia rep 5, PrPC surface inh 2, Yp Topo-I inh -9, Mtb FBA inh 170*, PrP 5UTR inh -37 and GDH-TPI counter 3.
Screening Cc1ccsc1C=NNc1nc2ccccc2[nH]1 returned Mtb hypoxia rep -2.

Compound activity deposited in PubChem by several laboratories.
